# Results taken from PubChem BioAssay (NCI).
# The panel holds about 79,000 compounds, 15% with a hit somewhere; the sample as a whole holds those more often. A number with no mark means an inactive call. Calls of active or inactive are those of the source. Cut-off read from the data, not from the text of the source: active = growth inhibition above about 70%; inactive = the rest.
# What was measured:
# [1] = NCI Yeast Anticancer Drug Screen. Data for the rad50 strain (AID 155);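 note: 0% = growth of vehicle-only cultures of the same strain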; conditions: S. cerevisiae rad50 strain growth inhibition; at 50.0 µM; hits give high values
# Procedure, shortened: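 Yeast carrying a defined DNA repair defect were exposed to test compounds, and growth was compared with vehicle-treated controls to give percent inhibition.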
# [2] = NCI Yeast Anticancer Drug Screen. Data for the mec2-1 strain (AID 157); conditions: S. cerevisiae mec2-1 strain, at 50.0 µM, hits give high values
# Procedure, shortened: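 Each compound was tested on mec2-1 yeast, a strain altered in DNA damage repair or cell cycle control. Growth inhibition is reported relative to vehicle.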
# [3] = NCI Yeast Anticancer Drug Screen. Data for the sgs1 mgt1 strain (AID 161);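 note: 0% = growth of cultures given vehicle only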; conditions: S. cerevisiae sgs1 mgt1 strain, at 50.0 µM, hits give high values
# Procedure, shortened: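 Test agents were incubated with a DNA-repair-mutant yeast strain. Growth was then read and compared against vehicle-treated controls.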
# [4] = NCI Yeast Anticancer Drug Screen. Data for the cln2 rad14 strain (AID 165);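 note: 0% = growth equal to vehicle treated cultures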; conditions: S. cerevisiae cln2 rad14 strain, at 50.0 µM, hits give high values
# Procedure, shortened: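 Test compounds were added to cln2 rad14 yeast cultures; inhibition of growth was then determined by comparison with vehicle treatment.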
# [5] = NCI Yeast Anticancer Drug Screen. Data for the bub3 strain (AID 167); conditions: S. cerevisiae bub3 mutant strain, at 50.0 µM, hits give high values
# Procedure, shortened: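 Compounds were applied to a genetically altered yeast strain carrying a cell-cycle control defect. Growth inhibition was scored against vehicle-treated controls.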
# [6] = NCI Yeast Anticancer Drug Screen. Data for the mlh1 rad18 strain (AID 175); conditions: S. cerevisiae mlh1 rad18 strain growth inhibition; at 50.0 µM; hits give high values
# Procedure, shortened: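 Inhibition values reflect reduced growth of mutant yeast versus vehicle-treated controls following compound exposure; the mutations affect DNA damage repair.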
Structure (SMILES),growth inhibition [1],growth inhibition [2] [%],growth inhibition [3],growth inhibition [4] [%],growth inhibition [5],growth inhibition [6]
O=C1C(=O)N(c2ccccc2Cl)C(=O)N1Cc1ccccc1,10.7%,8.45,0.95%,13.8,2.75%,2.1%
CSC(N)=NC1CCCCC1,-7.35%,0.1,-6.05%,-30.4,35.9%,6.15%
CCOC(=O)C1=C(C)NC(C)=C(C(=O)OCC)C1c1c(C)noc1C,19.6%,18.6,60.7%,19.3,6.95%,61.4%
N#C/C(=C/c1cccc([N+](=O)[O-])c1)C(=O)O,38%,10.6,22.6%,12.9,15.8%,38%
N#Cc1c(-c2ccc(Cl)cc2)c2c(n(C3OC(CO)C(O)C(O)C3O)c1=S)CCC2 (stereo unspecified),12.5%,32.1,61.3%,31.9,50.4%,42.4%
Cc1nc2ccc(Br)cc2c(=O)n1-c1ccc(N=Cc2ccccc2Cl)cc1,49.8%,16.5,26.6%,19.6,2.6%,34.8%
C=CC1=C(C)C2=NC1=CC1=NC(=CC3=C(C)C4=C(O)C(C(=O)OC)C(=C5NC(=C2)C(C)C5CCC(=O)OC/C=C(\C)CCCC(C)CCCC(C)CCCC(C)C)C4=N3)C(CC)=C1C (stereo unspecified),-17.7%,-33.4,-49.8%,3.4,-29.1%,-20.9%
Cn1c(=O)c2[nH]c(Br)nc2n(C)c1=O,-12%,-13.4,5.4%,-4.25,13.3%,-12.2%
CCOc1cc2c(cnc3c4cc(OC)c(OC)cc4ccc23)cc1OC,-8.6%,-15.2,-13.5%,-6.25,-17.9%,-16.6%
CC(=O)N1c2ccccc2C2(C)CCCC(O)C12O (stereo unspecified),8.05%,6.05,-3.9%,1.9,6.5%,-23.9%
c1ccc(-c2cc3nc4ccccc4nc3o2)cc1,-6.65%,-10.6,-13%,1.6,2.15%,-4.4%
COc1ccc(C2OC3=Nc4cc(C)c(C)cc4NC3C2=O)cc1OC (stereo unspecified),15.7%,-6.75,-6.15%,-1.9,-23.4%,1.9%
S=C(NNC(=S)Nc1ccccc1)Nc1ccccc1,-16.9%,1.7,6.9%,-1.15,-5.4%,-2.2%
CCC12C=CCN(CCc3c([nH]c4ccccc34)/C=C\1)C2 (stereo unspecified),-8.95%,-8.75,-7.25%,-1.6,6.55%,-15.8%
C[N+](C)(C)CCC(=O)CC[N+](C)(C)C,16.2%,-2.2,0.5%,-24.4,32.6%,40.9%
c1cc2[nH]snc2c2cncc12,12.5%,9.2,0.25%,-19.1,-24.1%,6.6%
C=CCc1cc(OC)c2c(c1)C(O)CC(c1ccccc1)O2 (stereo unspecified),15.2%,-24.6,-34.6%,-6.2,2.9%,1.55%
CC1CC(C)(C)NC(c2ccccc2)O1 (stereo unspecified),1.75%,-5,1.3%,10.1,-14.4%,29.4%
O=C1OC(=O)C2C3CCC(O3)C12 (stereo unspecified),13.9%,7.4,4.75%,-0.8,-0.5%,-5%
O=C(Cn1ccccc1=O)c1ccc(F)cc1,9.65%,-0.15,0%,-18.6,1.7%,-8.25%
CCCC(=O)OCCC(C)C,30.9%,10.3,13.3%,-29.9,-13.5%,22.4%

Structure (SMILES),growth inhibition [1],growth inhibition [2] [%],growth inhibition [3],growth inhibition [4] [%],growth inhibition [5],growth inhibition [6]
CCOCCC12CCCCC1C/C(=N/OC(C)=O)c1ccccc12 (stereo unspecified),9.3%,-5.95,-0.45%,1.2,15.7%,35.8%
O=c1cc(C(O)C(O)C(O)C(O)CO)[nH]c(=O)[nH]1 (stereo unspecified),2.4%,7.1,9%,24.9,-5.05%,-4.6%
CC(=NNC(=S)Nc1ccc(C)cc1)c1cccc(C(C)=NNC(=S)Nc2ccc(C)cc2)n1,35.5%,14.1,36.8%,17.4,12.4%,23.8%
Nc1cc(Cl)ccc1S(=O)(=O)O,-7.1%,-1.8,2.1%,-48.8,-15.1%,-4.4%
O=C(Nc1ccccc1CC(O)c1ccc2c(c1)OCO2)c1ccccc1 (stereo unspecified),19.1%,-8.1,3.65%,-22.8,11.6%,13.8%
Cc1cc(Br)cc2c1NC(=O)C(C)C2C (stereo unspecified),-2.95%,12.7,-24.6%,-8.95,-3.35%,1.1%
CN/N=C(\C)CC(=O)Nc1cccc(Cl)c1C,-13.7%,-17.6,-1.15%,17.2,-15%,1.9%
Cc1ccc(S(=O)(=O)OC2C3OC(C)(C)OC3OC2C2CSC(=S=O)S2)cc1 (stereo unspecified),31.6%,-0.6,21.8%,22.2,-3.15%,12.7%
Cc1ccc(N=Nc2c(C)nn(C(=S)S)c2C)cc1,71.9% (active),39.4,90% (active),35.8,83.3% (active),96.2% (active)
CNC(=O)c1ccccc1C(=O)c1ccccc1OC,7.5%,-11.7,-3.05%,-25.1,17.4%,2.15%
O=C(Cc1ccc(Cl)cc1)NCCc1ccccc1,-1.4%,-14.6,-5.15%,32.9,18.4%,7.3%
NC(=O)CS(=O)CC(N)C(=O)O (stereo unspecified),-5.9%,-34.4,-46%,-57.1,-10.9%,-29.6%
COc1ccc2c(c1)CCC1C(=O)NN=C21 (stereo unspecified),12.8%,-4.1,-5.6%,-43.4,-23.1%,-8%
CC(=O)Nc1cccc(NC(C)=O)c1,0.4%,4.55,5.1%,-17.9,-1.05%,11.2%
CCN(CC)CCNc1c2ccc(Cl)cc2nc2c1c(C)nn2C,-7.05%,9.15,18.9%,21,33.1%,6.95%
S=C([S-])[P+](C1CCCCC1)(C1CCCCC1)C1CCCCC1,-30.9%,-39.1,-28.2%,-29.2,-39.1%,-39.2%
CCCCC(CC)C(O)CC(C)=O (stereo unspecified),39.1%,16.9,25%,-8.75,14.2%,21.1%
CN(C)CCOC(=O)C(C)(C)Sc1ccc(Cl)cc1,11.1%,23.3,26.4%,-5.35,0.4%,25.5%
CC1=C(C(=O)Nc2ccccc2C)C(c2ccc(C3C(C(=O)Nc4ccccc4C)=C(C)NC(C)=C3C(=O)Nc3ccccc3C)cc2)C(C(=O)Nc2ccccc2C)=C(C)N1,65.7%,65,61.2%,47.8,21.6%,84.6% (active)
c1ccc(COC2NCCN2Cc2ccccc2)cc1 (stereo unspecified),-29.6%,-20.5,-10.7%,6.8,-55.5%,-7.85%
